Screening results (PubChem)
Shown are actives, neighbours in structure and some others; about 5.7% of the full set was active somewhere.
HEK293 tox = qHTS of GLP-1 Receptor Inverse Agonists: Cytotox Screen; Potency, µM (highest dose often 38.3 µM), for the others: at the highest dose activity change, negative = inhibition, actives largely listed as inhibitors; HEK293 cAMP-luciferase reporter cells, luminescence, 24 h; 410,000 compounds, 0.13% hits;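 further: loss of luciferase light is scored as toxicity; potency means the concentration at half of the fitted maximal effect; on the % scale 0 is the no-effect control and ±100 the full control effect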
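1536-well qHTS counterscreen of the MLSMR; 200 cells/uL, 12 h pre-incubation, 23 nL cpd, 24 h at 37 deg C 5% CO2, luciferase detection reagent, 12 min RT, luminescence. Inhibition = undesired.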
D3 antag = qHTS of D3 Dopamine Receptor Antagonist: qHTS. D(3) dopamine receptor (Homo sapiens), P35462. D3R cells, DiscoveRx beta-arrestin luminescence, antagonist mode; stronger effect = lower value. max response, negative = inhibition, %. 360,000 compounds, 2.5% hits. AID 652054, 2013; in the data active means max response below about -50%; inconclusive means no clear call, values can overlap the other calls; further: on the % scale 0 is the no-effect control and ±100 the full control effect
Target sequence (P35462 whole entry, looked up): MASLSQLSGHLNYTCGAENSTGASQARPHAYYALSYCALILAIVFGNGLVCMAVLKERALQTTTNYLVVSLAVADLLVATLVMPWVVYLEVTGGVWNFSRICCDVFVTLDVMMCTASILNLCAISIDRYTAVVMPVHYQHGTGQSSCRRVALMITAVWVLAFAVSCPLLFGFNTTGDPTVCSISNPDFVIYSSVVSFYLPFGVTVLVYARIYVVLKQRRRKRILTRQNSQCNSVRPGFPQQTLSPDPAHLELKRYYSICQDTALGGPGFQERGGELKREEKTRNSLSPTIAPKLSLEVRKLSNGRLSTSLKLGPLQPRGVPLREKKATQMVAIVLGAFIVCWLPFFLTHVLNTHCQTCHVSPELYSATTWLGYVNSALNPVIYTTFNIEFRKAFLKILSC
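Cells plated overnight at 1500 cells/well, then exposed to library compounds with dopamine controls for 90 minutes at 37 degrees C. DiscoveRx reagent added for 30–60 minutes at room temperature; luminescence read, quantitative HTS format.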
GLP-1R agonist = qHTS of GLP-1 Receptor Agonists. Potency, µM (titrated, usually from 45.6 µM), for the others: at the top dose activation, usual class: activators. HEK293 GLP-1R CRE-luciferase, luminescence, 4-6 h; cells express a hypersensitive GLP-1R form. Glucagon-like peptide 1 receptor (Homo sapiens), P43220. AID 624172, 2012. 380,000 compounds, 0.007% hits; further: potency means the concentration at half of the fitted maximal effect; % of control where 0% means no effect
ClpP mod = qHTS Assay for Activators of ClpP; Potency, µM (top dose mostly 57.5 µM), inactives show at the top dose activity change, negative = active; AID 651965, 2013; 340,000 compounds, 1.9% hits; purified B. subtilis ClpP, FRET peptide cleavage, 20 min; ATP-dependent Clp protease proteolytic subunit (Bacillus subtilis (strain 168)), P80244; active means well fitted falling curve with a large enough effect; inconclusive means small, poorly fitted or top-dose-only effect; inactive means no such curve, though single readings can be large or run the other way; further: potency means the concentration at half of the fitted maximal effect; the source files actives as falling curves though it sought activators and does not explain the sign; nearly all actives have a fitted effect of over 65% in size
Target sequence (P80244 whole entry, looked up): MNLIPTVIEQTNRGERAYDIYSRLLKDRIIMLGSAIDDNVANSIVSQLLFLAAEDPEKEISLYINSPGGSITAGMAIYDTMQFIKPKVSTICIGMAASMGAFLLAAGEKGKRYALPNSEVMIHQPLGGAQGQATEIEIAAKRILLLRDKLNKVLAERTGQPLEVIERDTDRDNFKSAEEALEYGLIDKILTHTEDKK
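Purified B. subtilis ClpP, 10 microg/mL final in Tris/HCl pH8 with KCl, BSA, glycerol and Tween-20, cleaved an Abz/nitrotyrosine-quenched decapeptide. Fluorescence (ex 320, em 430) was read at 0 and 20 min at room temperature. Delta was normalized to 5.8 microM ADEP and DMSO/no-enzyme controls.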
D3 ag = qHTS of D3 Dopamine Receptor Agonist: qHTS | D3R DiscoveRx beta-arrestin cells, luminescence, 90 min | max activation, % | 410,000 compounds, 0.58% hits; in the data active means max activation above about 30%; further: 0% is about no effect
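Agonist mode: compounds and dopamine controls were applied to plated cells for 90 min at 37 degrees C after an overnight attachment at 1500 cells/well. Luminescent read-out followed 30 - 60 minutes at room temperature with DiscoveRx detection reagent.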
GLP-1R inv ag = qHTS of GLP-1 Receptor Inverse Agonists (Inhibition Mode); Glucagon-like peptide 1 receptor (Homo sapiens), P43220; HEK293 GLP-1R CRE-luciferase, luminescence, 24 h; GLP-1R form is constitutively active; Potency, µM (titrated, usually from 38.3 µM), for the others: at the top dose activity change, negative = inhibition, actives largely listed as inhibitors; 410,000 compounds, 1.6% hits; AID 624417, 2012; further: potency means the concentration at half of the fitted maximal effect; on the % scale 0 is the no-effect control and ±100 the full control effect; nearly all actives have a fitted effect of over 55% in size
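Readout was luciferase luminescence, measured 12 min after detection reagent at room temperature. Beforehand, GLP-1R reporter HEK293 cells had sat 12 h, then received compounds for 24 hr at 37 deg C.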
The depositor's hits bear a star. Unless noted, the call rests on the fitted dose curve; in most records, active means well fitted curve in the direction sought with a large enough effect; inconclusive means small, poorly fitted or top-dose-only effect, or another doubt; inactive means no such curve, though single readings can be large; an effect the other way counts as inactive or inconclusive.

What do the screens show for `CCOC(=O)C1(Cc2cccc(OC)c2)CCN(Cc2cccn2-c2nccs2)CC1`?
HEK293 tox: -29.1%; D3 antag: -16.2; GLP-1R agonist: 11.3%; D3 ag: -12.0; GLP-1R inv ag: inconclusive

Results for COc1cccc(-n2ccnc2SCC(=O)Nc2nccs2)c1 ?
HEK293 tox: 26.1%; D3 antag: inconclusive; GLP-1R agonist: 1.8%; ClpP mod: 28.2µM*; D3 ag: -1.5; GLP-1R inv ag: 4.8%

How did CN(C)CCNC(C(=O)Nc1cc(Cl)cc(Cl)c1)c1ccccc1 (stereo unspecified) do in these assays?
HEK293 tox: 3.0%; D3 antag: 9.3; GLP-1R agonist: 5.7%; D3 ag: -7.0; GLP-1R inv ag: inconclusive

What do the screens show for `Cc1cccc(OC(C)C(=O)NCc2ccc(S(N)(=O)=O)cc2)c1` (stereo unspecified)?
HEK293 tox: 2.1%; D3 antag: -6.5; GLP-1R agonist: 0.8%; ClpP mod: 3.16µM*; D3 ag: -1.8; GLP-1R inv ag: 1.1%

How did Cn1c(C=O)c(C#Cc2ccccc2)c2ccccc21 do in these assays?
HEK293 tox: 58.1%; D3 antag: 66.1; GLP-1R agonist: 16.4%; ClpP mod: -26.8%; D3 ag: 39.5*; GLP-1R inv ag: inconclusive

Results for CN1C(=O)C[C@@H](C(=O)N[C@@H](Cc2cnc[nH]2)C(=O)N2CCC[C@H]2C(N)=O)NC1=O ?
GLP-1R agonist: -2.2%; D3 ag: 5.3

Results for Cc1nc(-c2coc3cc(O)c(C)cc3c2=O)cs1 ?
HEK293 tox: 7.3%; D3 antag: -7.2; GLP-1R agonist: -7.0%; ClpP mod: -24.8%; D3 ag: 0.0; GLP-1R inv ag: inconclusive

How did O=C(NCc1ccccc1Cl)c1ccc2c(c1)N(Cc1ccccc1)CCS2 do in these assays?
HEK293 tox: -5.5%; ClpP mod: 4.1%; D3 ag: -3.3; GLP-1R inv ag: inconclusive

Results for CC(C)Oc1cccc(C(=O)C2CCCN(Cc3cnc(N4CCCC4)s3)C2)c1 (stereo unspecified) ?
HEK293 tox: -1.6%; D3 antag: -82.7*; GLP-1R agonist: 30.7%; D3 ag: -17.9; GLP-1R inv ag: inconclusive

What do the screens show for `CC(C)n1cc(/C=N/NC(=O)COc2cccc3cccnc23)c2ccccc21`?
HEK293 tox: inconclusive; D3 antag: 15.8; GLP-1R agonist: 16.8%; ClpP mod: -1.0%; D3 ag: 34.5*; GLP-1R inv ag: -28.5%

How did NC(=O)[C@@H]1CCCN1Cc1c(C(=O)N2CCN(C3CCCCC3)CC2)nc2ccccn12 do in these assays?
HEK293 tox: 60.7%; D3 antag: 13.0; GLP-1R agonist: 1.2%; ClpP mod: 17.8µM*; D3 ag: -0.5; GLP-1R inv ag: -14.5%

How did CC(=O)Nc1ccc(NC(=O)C2CCN(c3c(NC(C)=O)c(C)nn3-c3ccccc3)CC2)cc1 do in these assays?
HEK293 tox: -4.1%; ClpP mod: 0.6%; D3 ag: -5.9; GLP-1R inv ag: 22.6%

What do the screens show for `CC(C(=O)NCCC1=CCCCC1)c1ccc([N+](=O)[O-])cc1` (stereo unspecified)?
HEK293 tox: 3.6%; D3 antag: inconclusive; GLP-1R agonist: 16.1%; D3 ag: -12.1; GLP-1R inv ag: 10µM*

What do the screens show for `CC(C)CCNC(=O)C1CCN(C(=O)c2cc3sccc3n2Cc2ccc(Cl)cc2)CC1`?
HEK293 tox: -15.2%; ClpP mod: -0.8%; D3 ag: 0.4; GLP-1R inv ag: -27.6%

What do the screens show for `Oc1cccnc1CN1CCCCC1`?
HEK293 tox: -5.9%; D3 antag: 11.7; GLP-1R agonist: 0.5%; D3 ag: -4.9; GLP-1R inv ag: 6.7%

How did Cc1cc(Nc2ccc(Cl)cc2)nc(NCc2ccccc2)n1 do in these assays?
HEK293 tox: inconclusive; D3 antag: -29.7; GLP-1R agonist: inconclusive; ClpP mod: -8.3%; D3 ag: -6.6; GLP-1R inv ag: 11.2µM*

Results for O=C(O)c1ccc(Nc2nc3c(s2)CCCC3)cc1 ?
HEK293 tox: -12.4%; D3 antag: 1.6; GLP-1R agonist: -5.4%; ClpP mod: -9.4%; D3 ag: 2.0; GLP-1R inv ag: 1.78µM*

How did COCCNc1c([N+](=O)[O-])c(=O)n(-c2ccccc2)c2ccccc12 do in these assays?
HEK293 tox: -0.9%; D3 antag: 8.8; GLP-1R agonist: -1.0%; ClpP mod: 1.7%; D3 ag: 1.0; GLP-1R inv ag: 15.5%

How did Cc1c(NC(=O)c2ccc(-c3cccc([N+](=O)[O-])c3)o2)cccc1-c1nc2cc(Cl)ccc2o1 do in these assays?
HEK293 tox: 3.5%; GLP-1R agonist: 13.7%; ClpP mod: -10.8%; D3 ag: 1.7; GLP-1R inv ag: 17.9%

What do the screens show for `O=C(NCc1ccc(F)cc1)c1ccc2c(c1)nnn2C1CCCC1`?
HEK293 tox: -1.4%; ClpP mod: 0.2%; D3 ag: -11.9; GLP-1R inv ag: -16.3%

Results for CCC(C(=O)Nc1ccccc1C(=O)OC)n1nc(C)c2c(C)n(-c3ccc(C)cc3)nc2c1=O (stereo unspecified) ?
HEK293 tox: -5.0%; ClpP mod: 4.5%; D3 ag: 9.2; GLP-1R inv ag: -0.9%

Results for CCC(C)(C)n1nnnc1C(c1cc2cc3c(cc2[nH]c1=O)OCO3)N1CCCCC1 (stereo unspecified) ?
HEK293 tox: 109.1%; D3 antag: 15.2; GLP-1R agonist: 0.8%; ClpP mod: 14.1µM*; D3 ag: 2.0; GLP-1R inv ag: 9.4%

Results for CCc1ccccc1N(CC)C(=O)C1CCN(c2ncnc3c2nc2n3CCCCC2)CC1 ?
HEK293 tox: -26.7%; D3 antag: -3.3; GLP-1R agonist: -1.7%; ClpP mod: -1.9%; D3 ag: 4.8; GLP-1R inv ag: 8.91µM*

What do the screens show for `COc1cc(N)c(Cl)cc1C(=O)N[C@H]1CCN(CCCOc2ccc(F)cc2)C[C@H]1OC`?
HEK293 tox: 3.0%; D3 antag: -77.3*; GLP-1R agonist: -0.1%; ClpP mod: -0.9%; D3 ag: -93.0; GLP-1R inv ag: -17.0%

Results for COc1ccc(CCNCc2c(C(=O)O)c(C)n(Cc3ccccc3C)c2C)c(OC)c1 ?
HEK293 tox: -0.7%; ClpP mod: 0.3%; D3 ag: 5.6; GLP-1R inv ag: -0.6%
